Data reported in PubChem BioAssay AID1117359 (Southern Research Institute, 2015).
About 460 (31%) of roughly 1,500 compounds were called active.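 How the source made its calls: active means viability at or below 80% at any tested concentration, marking the compound as toxic; inactive means the rest.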 Only a sample is shown. Entries that show only a call come without a potency. Potency and affinity values are given separately.

Assay: THP-1 cell cytotoxicity, dose response, cytotoxicity control for Vif-APOBEC3G degradation inhibitor project, THP-1 cells (AID 1117359)
Conditions: THP-1 viability, CellTiter-Glo luminescence, 72 h; series mostly up to 40 µM

Compound | outcome
CC(Sc1nnc(C2CC2)n1C)C(=O)Nc1ccc(N2CCOCC2)cc1 (centres undefined) | inactive
CC1=C(C#N)C(=O)N(C2CCS(=O)(=O)C2)C(=O)/C1=C\c1ccco1 (centres undefined) | inactive
O=C1c2ccccc2C(=O)N1/N=C/c1ccc(O)c(O)c1O | inactive
Nc1ccc(Nc2ccccc2)c(S(=O)(=O)O)c1 | inactive
Cc1ccc(NC(=O)COc2ccc(/C=N/NC(=O)CSCc3ccccc3)cc2)cc1 | inactive
CCCCC1=CC2=CC(=O)C(C)(OC(=O)c3cnc4ccccc4n3)C(=O)C2=CO1 (centres undefined) | inactive
c1cnc(N2CCN(c3cnccn3)CC2)nc1 | inactive
COc1ccc(CN2CCNC(=O)C2CC(=O)NC2CCCC2)cc1OC (centres undefined) | inactive
CCN(CC)S(=O)(=O)c1ccc(C(=O)NCc2n[nH]c(=S)n2-c2ccccc2OC)cc1 | inactive
Cc1ccc2c(c1)NC(=O)c1cc([N+](=O)[O-])ccc1O2 | inactive
NS(=O)(=O)c1ccc(NC(=O)COC(=O)CC2Sc3ccccc3NC2=O)cc1 (centres undefined) | inactive
CCOC(=O)c1ccc(NS(=O)(=O)c2ccc3oc(=O)[nH]c3c2)cc1 | inactive
COC(=O)c1ccc(C(=O)OC)c(NC(=O)Cc2cccs2)c1 | inactive
COc1ccc(CCNC(=O)/C=C/c2ccco2)cc1 | inactive
CC[C@H](C)[C@H](NC(N)=O)C(=O)NCCc1ccc(OC)cc1 | inactive
Nc1ccc(Oc2ncccn2)cc1 | inactive
CCOC(=O)c1[nH]nc(-c2c(O)cc(C)cc2O)c1-c1csc(C)n1 | inactive
CC(C)OCCCNC(=O)c1cccs1 | inactive
O=C(Nc1ccccc1)c1ccc(S(=O)(=O)N(CCO)CCO)cc1 | inactive
CC(C)CN1C(=O)c2ccc(C(=O)Nc3ccc(O)cc3C(=O)O)cc2C1=O | inactive
CS(=O)(=O)c1ccc(Cl)c(NC(=O)COC(=O)COc2ccc3c(c2)CCC3)c1 | inactive
CCOc1ccc(NC(=O)CCS(=O)(=O)c2ccc(Br)cc2)cc1 | inactive
Cc1nccn1CC(=O)N/N=C/c1ccc(O)c(O)c1 | inactive
Cc1ccsc1C=Nc1ccc(O)cc1 | inactive
Oc1ccc(N=Cc2sc3ccccc3c2Cl)cc1 | inactive

Compound | outcome
NC(=S)N=Nc1c(O)cc(O)c2[nH]c(=O)ccc12 | inactive
Cc1n[nH]c(=S)n(NC(=O)/C=C/C(=O)Nn2c(=S)[nH]nc(C)c2=O)c1=O | inactive
CCN(CC)C(=O)NCc1c(C)cc(C)cc1C | inactive
CCOC(=O)C(=O)Cc1cccnn1 | inactive
CC(=O)c1ccc(S(=O)(=O)Nc2cccc(-n3cnnn3)c2)cc1 | inactive
CC1CCC(NC(=O)CCS(=O)(=O)c2ccc3c(c2)CCN3C(=O)C2CC2)CC1 (centres undefined) | inactive
CCc1ccc(-c2nc(SCC(=O)c3c(N)n(C4CC4)c(=O)[nH]c3=O)n[nH]2)cc1 | inactive
COCCn1c(SCC(=O)N2CCC(C)CC2)nc2c([nH]c3ccccc32)c1=O | inactive
O=C(c1ccc2nc(-c3ccco3)c(-c3ccco3)nc2c1)N1CCN(c2ncccn2)CC1 | inactive
N#Cc1ccccc1S(=O)(=O)N1CCN(C(=O)CN2CCCC2c2cccs2)CC1 (centres undefined) | inactive
Cc1ccccc1OCC(=O)OCC(=O)c1ccc(OC(=O)c2ccccc2)cc1 | inactive
COc1ccccc1OCC(=O)NCC1CCCN(Cc2cnn(C(C)C)c2)C1 (centres undefined) | inactive
Cc1cc(C(=O)NNC(=O)CCC2CCCCC2)c(C)o1 | inactive
CCOc1ccc(N(CC(=O)NCCC2=CCCCC2)S(=O)(=O)c2ccccc2)cc1 | inactive
O=C(c1cc(COc2cccc3cccnc23)on1)N1CCC[C@H]1CO | inactive
CC(Oc1cccc2cccnc12)C(=O)N/N=C/c1ccc2c(c1)OCO2 (centres undefined) | inactive
CC(=O)Nc1ccc(NC(=O)CN(c2cccc(C(C)=O)c2)S(C)(=O)=O)cc1 | inactive
COc1ccc(-n2c(Cc3cccn3C)nnc2SCC(=O)Nc2ccccc2)cc1 | inactive
CCOC(=O)c1cc2c(n(-c3ccccc3)c1=O)CC(C)(C)CC2=O | inactive
Cn1c(N)c(C(=O)CCl)c(=O)n(Cc2ccccc2)c1=O | inactive
O=C(O)c1cc(-c2ccccc2)on1 | inactive
CN1CCN(C(CNC(=O)c2ccc(Br)o2)c2ccc(F)cc2)CC1 (centres undefined) | inactive
CC(NC(=O)CSc1nnc2n1CCCCC2)c1ccccc1Cl (centres undefined) | inactive
COc1cc(CN2CCNC(=O)C2CC(=O)N(Cc2nccn2C)C(C)C)cc(OC)c1 (centres undefined) | inactive
